Data reported in PubChem BioAssay (NCI).
Compounds without any hit were thinned out: in the full panel of roughly 83,000, 20% have a hit.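 In brief: 96-well plates, 48 h treatment, single concentration, percent growth endpoint.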 Activity calls are given as the source filed them. How the source made its calls: active means growth percent below 10; inactive means the rest.

Assays:
Test in all cases: NCI-60 one-dose screen, 48 h (100 = growth as untreated, 0 = no growth, -100 = all killed)
Details in all cases: 10 µM unless noted
DU-145 prostate = tested on: DU-145 prostate
K-562 leukemia = tested on: K-562 leukemia
MALME-3M melanoma = tested on: MALME-3M melanoma
MDA-MB-231 breast = tested on: MDA-MB-231 breast
RXF 393 renal = tested on: RXF 393 renal
SF-268 CNS = tested on: SF-268 CNS
SF-295 CNS = tested on: SF-295 CNS
SF-539 CNS = tested on: SF-539 CNS
UACC-257 melanoma = tested on: UACC-257 melanoma
M14 melanoma = tested on: M14 melanoma

Measured: growth

O=S(=O)(O)c1ccc(F)cc1
inactive: DU-145 prostate 103% | K-562 leukemia 85% | MALME-3M melanoma 90.7% | MDA-MB-231 breast 112% | RXF 393 renal 116% | SF-268 CNS 93.2% | SF-295 CNS 96.1% | SF-539 CNS 102% | UACC-257 melanoma 111% | M14 melanoma 98.1%

COc1cc(C(=O)NNC(=O)c2ccccc2O)cc(OC)c1OC
inactive: DU-145 prostate 104% | K-562 leukemia 95.7% | MALME-3M melanoma 103% | MDA-MB-231 breast 87.5% | RXF 393 renal 99% | SF-268 CNS 98.1% | SF-295 CNS 98.2% | SF-539 CNS 98.5% | UACC-257 melanoma 72.4% | M14 melanoma 109%

CSc1nc(N)nc2c1ncn2C
inactive: DU-145 prostate 108% | K-562 leukemia 95% | MALME-3M melanoma 104% | MDA-MB-231 breast 109% | RXF 393 renal 116% | SF-268 CNS 98.7% | SF-295 CNS 108% | SF-539 CNS 98.9% | UACC-257 melanoma 104% | M14 melanoma 102%

COc1cc(C(=O)NNC(=O)c2ccccc2C(=O)O)cc(OC)c1OC
inactive: DU-145 prostate 56.8% | K-562 leukemia 43.1% | MALME-3M melanoma 62% | MDA-MB-231 breast 45.2% | SF-268 CNS 53.8% | SF-295 CNS 46.8% | SF-539 CNS 30.1% | UACC-257 melanoma 69.9% | M14 melanoma 51.4%
active: RXF 393 renal -3.15%

Cc1cn(-c2cc(C(=O)Nc3cccc(-n4ccc5c(NC(=O)c6ccccc6)nccc54)c3)cc(C(F)(F)F)c2)cn1
active: DU-145 prostate -9.55% | K-562 leukemia 4.74% | MDA-MB-231 breast 4% | RXF 393 renal -89.8% | SF-295 CNS -12.3% | SF-539 CNS -12.1%
inactive: MALME-3M melanoma 25.2% | SF-268 CNS 12% | UACC-257 melanoma 40.6% | M14 melanoma 11.9%

O=C(Nc1ccc(-n2ccc3c(NC(=O)c4ccccc4)ncnc32)cc1)c1cccc(C(F)(F)F)c1
inactive: DU-145 prostate 35.1% | K-562 leukemia 28.7% | MALME-3M melanoma 77.3% | MDA-MB-231 breast 51.5% | RXF 393 renal 43.9% | SF-268 CNS 38.9% | SF-295 CNS 33.2% | SF-539 CNS 35.5% | UACC-257 melanoma 60.8% | M14 melanoma 30.9%

Cn1cnc([N+](=O)[O-])c1N1c2ccncc2Sc2ccncc21
inactive: DU-145 prostate 108% | K-562 leukemia 83.2% | MALME-3M melanoma 84% | MDA-MB-231 breast 85.1% | RXF 393 renal 100% | SF-268 CNS 101% | SF-295 CNS 86.7% | SF-539 CNS 96.3% | UACC-257 melanoma 101% | M14 melanoma 101%

O=c1c2ccccc2sc2c(N3CCCC3)nc3ccccc3c12
inactive: DU-145 prostate 99% | K-562 leukemia 86.5% | MALME-3M melanoma 136% | MDA-MB-231 breast 90.5% | RXF 393 renal 103% | SF-268 CNS 98.9% | SF-295 CNS 115% | SF-539 CNS 102% | UACC-257 melanoma 106% | M14 melanoma 114%

N#Cc1c(N)nc(Cl)c(C#N)c1C(=O)c1ccccc1
active: K-562 leukemia 5.81% | RXF 393 renal -2.56%
inactive: DU-145 prostate 52.1% | MALME-3M melanoma 42.3% | MDA-MB-231 breast 26.3% | SF-268 CNS 38.6% | SF-295 CNS 56.1% | SF-539 CNS 15.2% | UACC-257 melanoma 69.4% | M14 melanoma 35%

COC(=O)c1oc2c(C(C)=O)c(OCCCN(C)C)ccc2c1C
inactive: DU-145 prostate 150% | K-562 leukemia 73.3% | MALME-3M melanoma 72.3% | MDA-MB-231 breast 95% | RXF 393 renal 96.1% | SF-268 CNS 207% | SF-295 CNS 109% | SF-539 CNS 124% | UACC-257 melanoma 106% | M14 melanoma 123%

Nc1ncc(-c2ccc3ncnc(Nc4cncc(Cl)c4)c3c2)cn1
inactive: DU-145 prostate 49.7% | K-562 leukemia 82.9% | MALME-3M melanoma 38.7% | MDA-MB-231 breast 66.5% | RXF 393 renal 60.3% | SF-268 CNS 68.2% | SF-295 CNS 77.2% | SF-539 CNS 78.1% | UACC-257 melanoma 82.9% | M14 melanoma 77.9%

CCCN1C(=O)CSC1=Nc1ccc2cc3ccc(N=C4SCC(=O)N4CCC)cc3nc2c1
active: RXF 393 renal -27.9%
inactive: DU-145 prostate 83.7% | K-562 leukemia 21.4% | MALME-3M melanoma 33.5% | MDA-MB-231 breast 18.5% | SF-268 CNS 62.9% | SF-295 CNS 23% | SF-539 CNS 46% | UACC-257 melanoma 43.9% | M14 melanoma 50.7%

CC(Cc1cccc(C(F)(F)F)c1)NCCOC(=O)c1ccccc1 (stereo not given)
inactive: DU-145 prostate 112% | K-562 leukemia 94.4% | MALME-3M melanoma 104% | MDA-MB-231 breast 102% | RXF 393 renal 117% | SF-268 CNS 99.5% | SF-295 CNS 98.4% | SF-539 CNS 116% | UACC-257 melanoma 105% | M14 melanoma 106%

O=C(Nc1ccc(-n2ccc3c(NC(=O)c4ccccc4)ncnc32)cc1)Nc1ccc(Cl)c(C(F)(F)F)c1
active: DU-145 prostate -22.7% | K-562 leukemia 0.237% | RXF 393 renal -56.9% | SF-268 CNS -15% | SF-295 CNS -37.6% | UACC-257 melanoma 7.73% | M14 melanoma 3.01%
inactive: MALME-3M melanoma 15% | MDA-MB-231 breast 12% | SF-539 CNS 13.5%

Fc1ccc(Nc2ncnc3ccc(-c4cn[nH]c4)cc23)cc1Cl
inactive: DU-145 prostate 50.8% | K-562 leukemia 66.5% | MALME-3M melanoma 54.9% | MDA-MB-231 breast 63.5% | RXF 393 renal 40.3% | SF-268 CNS 59.6% | SF-295 CNS 56.3% | SF-539 CNS 49.7% | UACC-257 melanoma 89.5% | M14 melanoma 58.7%

c1ccc2nc(Cn3cc[n+](Cc4ccc5ccccc5n4)c3)ccc2c1
inactive: DU-145 prostate 88.7% | K-562 leukemia 41.1% | MALME-3M melanoma 50.2% | MDA-MB-231 breast 77.9% | RXF 393 renal 86.6% | SF-268 CNS 67.1% | SF-295 CNS 91.5% | SF-539 CNS 58.8% | UACC-257 melanoma 21.9% | M14 melanoma 69%

CC(C)(C)C(=O)Nc1nc2c(s1)CCc1ccn(S(=O)(=O)c3ccccc3)c1-2
inactive: DU-145 prostate 99.1% | K-562 leukemia 69% | MALME-3M melanoma 99.6% | MDA-MB-231 breast 95.8% | RXF 393 renal 116% | SF-268 CNS 89.5% | SF-295 CNS 91.7% | SF-539 CNS 99.4% | UACC-257 melanoma 95% | M14 melanoma 96.1%

C=CCn1c(SCC(=O)Nc2ccc(/C(C)=N\O)cc2)nnc1-c1cc(-c2ccc(OC)cc2)nc2ccccc12
inactive: DU-145 prostate 60.6% | K-562 leukemia 19.1% | MALME-3M melanoma 66.4% | MDA-MB-231 breast 33.7% | RXF 393 renal 42.2% | SF-268 CNS 51.5% | SF-295 CNS 19.8% | SF-539 CNS 20.2% | UACC-257 melanoma 44.1% | M14 melanoma 36.3%

Cc1cccc(NCS(=O)(=O)O)c1
inactive: DU-145 prostate 112% | K-562 leukemia 107% | MALME-3M melanoma 102% | MDA-MB-231 breast 111% | RXF 393 renal 109% | SF-268 CNS 109% | SF-295 CNS 106% | SF-539 CNS 95.7% | UACC-257 melanoma 83.2% | M14 melanoma 106%

CCOc1ccc(NC2=C(Cl)C(=O)c3ccccc3C2=O)cc1
active: K-562 leukemia -2.3%
inactive: DU-145 prostate 102% | MALME-3M melanoma 108% | MDA-MB-231 breast 80.2% | RXF 393 renal 105% | SF-268 CNS 94.2% | SF-295 CNS 94.3% | SF-539 CNS 90.9% | UACC-257 melanoma 97.6% | M14 melanoma 68%

CCCCCCCCCCCCCCCCNc1ccccc1
inactive: DU-145 prostate 107% | K-562 leukemia 79.8% | MALME-3M melanoma 114% | MDA-MB-231 breast 104% | RXF 393 renal 110% | SF-268 CNS 86.6% | SF-295 CNS 102% | SF-539 CNS 97.1% | UACC-257 melanoma 82.3% | M14 melanoma 106%

CCC(N)(C(=O)O)c1ccc(F)cc1 (stereo not given)
inactive: DU-145 prostate 108% | K-562 leukemia 91.9% | MALME-3M melanoma 112% | MDA-MB-231 breast 110% | RXF 393 renal 123% | SF-268 CNS 102% | SF-295 CNS 108% | SF-539 CNS 109% | UACC-257 melanoma 86.2% | M14 melanoma 103%

Cc1ccc2[nH]c3nc4cccnc4c(C)c3c2c1
inactive: DU-145 prostate 102% | K-562 leukemia 89.1% | MALME-3M melanoma 127% | MDA-MB-231 breast 37.1% | RXF 393 renal 84.7% | SF-268 CNS 92.3% | SF-295 CNS 99.9% | SF-539 CNS 76.2% | UACC-257 melanoma 112% | M14 melanoma 103%

C=C(C)[C@@H]1C/C=C(\COC(=O)[C@H](OC(C)=O)C(NC(=O)c2ccccc2)c2ccccc2)CC[C@H]2O[C@]2(C)CC/C=C(\C)CC1 (stereo not given in full)
inactive: DU-145 prostate 86.6% [5 µM] | K-562 leukemia 14.7% [5 µM] | MALME-3M melanoma 86.3% [5 µM] | MDA-MB-231 breast 65.2% [5 µM] | RXF 393 renal 107% [5 µM] | SF-268 CNS 78.9% [5 µM] | SF-295 CNS 73.7% [5 µM] | SF-539 CNS 81.1% [5 µM] | UACC-257 melanoma 97.5% [5 µM] | M14 melanoma 34.3% [5 µM]

O=C(/C=C/c1ccco1)c1cccc(Nc2nc(Nc3ccccc3)nc(Nc3ccccc3)n2)c1
inactive: DU-145 prostate 95% | K-562 leukemia 64.4% | MALME-3M melanoma 110% | MDA-MB-231 breast 67.9% | RXF 393 renal 34.5% | SF-268 CNS 92.9% | SF-295 CNS 61.5% | SF-539 CNS 94.4% | UACC-257 melanoma 101% | M14 melanoma 92.1%

Cc1cc(SCc2ccc(Cl)cc2Cl)nc(SCc2ccc(Cl)cc2Cl)n1
inactive: DU-145 prostate 105% | K-562 leukemia 110% | MALME-3M melanoma 88.9% | MDA-MB-231 breast 101% | RXF 393 renal 108% | SF-268 CNS 102% | SF-295 CNS 95.8% | SF-539 CNS 98% | UACC-257 melanoma 98.8% | M14 melanoma 97.5%

COc1ccc(-c2nn(-c3ccc(NC(=O)Nc4ccc(Cl)c(Cl)c4)cc3)cc2-c2ccncc2)cc1Cl
inactive: DU-145 prostate 28.6% | K-562 leukemia 11.6% | MALME-3M melanoma 16% | SF-268 CNS 31.1% | SF-539 CNS 15.7% | UACC-257 melanoma 11.9%
active: MDA-MB-231 breast 0.693% | RXF 393 renal -55.7% | SF-295 CNS 1.08% | M14 melanoma 6.66%
